The panel holds about 79,000 compounds, 15% with a hit somewhere; the sample as a whole holds those more often. Active and inactive are the calls of the source. Rule as the data show it: active = growth inhibition above about 70%; inactive = the rest. Where a SMILES comes first, the peptide text is derived from it. The star is where a group is joined. Cbz = O=C(OCc1ccccc1)*
Key:
[1] = NCI Yeast Anticancer Drug Screen. Data for the rad50 strain (AID 155);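 also: 0% = growth of vehicle-only cultures of the same strain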; settings: S. cerevisiae rad50 strain growth inhibition; at 50.0 µM; hits give high values
In short: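 Compounds were tested on a yeast strain with an engineered DNA damage repair alteration; the reported value is growth inhibition normalised to vehicle treatment.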

[2] = NCI Yeast Anticancer Drug Screen. Data for the mec2-1 strain (AID 157); settings: S. cerevisiae mec2-1 strain, at 50.0 µM, hits give high values
In short: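 Readout is yeast growth inhibition, normalised to vehicle-treated controls, in the mec2-1 strain exposed to compound.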

[3] = NCI Yeast Anticancer Drug Screen. Data for the sgs1 mgt1 strain (AID 161);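 also: 0% = growth of cultures given vehicle only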; settings: S. cerevisiae sgs1 mgt1 strain, at 50.0 µM, hits give high values
In short: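 Growth of a repair-deficient yeast mutant was monitored after compound treatment and expressed as inhibition relative to vehicle-treated cultures.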

[4] = NCI Yeast Anticancer Drug Screen. Data for the cln2 rad14 strain (AID 165);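 also: 0% = growth equal to vehicle treated cultures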; settings: S. cerevisiae cln2 rad14 strain, at 50.0 µM, hits give high values
In short: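 Relative to vehicle controls, growth inhibition of compound-treated cln2 rad14 yeast was recorded.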

[5] = NCI Yeast Anticancer Drug Screen. Data for the bub3 strain (AID 167); settings: S. cerevisiae bub3 mutant strain, at 50.0 µM, hits give high values
In short: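 Growth of a checkpoint-deficient yeast mutant is measured after compound exposure. Values represent inhibition relative to vehicle.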

[6] = NCI Yeast Anticancer Drug Screen. Data for the mlh1 rad18 strain (AID 175); settings: S. cerevisiae mlh1 rad18 strain growth inhibition; at 50.0 µM; hits give high values
In short: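 Test agents were incubated with a yeast strain of defined genotype (DNA damage repair defect). Inhibition of growth was derived by comparison with vehicle-exposed cultures.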

Measured: growth inhibition

C[C@@H](O)CO
inactive: [1] 17.8% | [2] -16% | [3] 1.7% | [4] 3.75% | [5] -3.55% | [6] 13.2%

COC(=O)C(CNc1ccc(S(N)(=O)=O)cc1)=[N+]=[N-]
inactive: [1] 7.4% | [2] 13.3% | [3] 0.95% | [4] -12.8% | [5] 6.25% | [6] 11.2%

OCCN(/N=C\c1ccc2ccccc2c1)C1=NCCN1
inactive: [1] 15.3% | [2] 6.25% | [3] -22.1% | [4] -28.2% | [5] -2.5% | [6] 5.2%

Cc1ccccc1CCCC(C(=O)O)C(=O)O
inactive: [1] -18.8% | [2] -7.75% | [3] 10.8% | [4] -2.8% | [5] -1.55% | [6] 1.75%

CC(=O)OC(C)c1cc2c(s1)C(=O)c1scc(C(C)OC(C)=O)c1C2=O (stereo unspecified)
active: [1] 90.8% | [2] 93.4% | [3] 92.5% | [4] 91.9% | [5] 91.7% | [6] 91.3%

COC(=O)NC1=Nc2ccc(Cl)cc2NS1
inactive: [1] 2.4% | [2] -10.2% | [3] -25.1% | [4] 2.05% | [5] 22.1% | [6] -4.65%

N#C/C(=N\NC(=O)c1cccc(C(=O)N/N=C(\C#N)c2ccccc2Cl)n1)c1ccccc1Cl
inactive: [1] -0.95% | [2] -10.9% | [3] -5.1% | [4] -14.6% | [5] -1.85% | [6] 4.2%

Nc1ccc2nc3c4ccccc4c(O)n3nc2c1
inactive: [1] -18.5% | [2] -9.15% | [3] -18.6% | [4] -47.9% | [5] -6.2% | [6] 14.6%

S=C1SCN(c2ccc(Br)cc2)CN1c1ccc2[nH]c(=S)sc2c1
inactive: [1] 10.6% | [2] 15.3% | [3] 26.1% | [4] 0.45% | [5] 12.1% | [6] 5.65%

OC1CC2COCC2CC1O (stereo unspecified)
inactive: [1] 22.6% | [2] 1.7% | [3] 11.1% | [4] 6.9% | [5] 4.4% | [6] 10%

O=C(NC(=O)C(F)(F)F)Nc1cccc(C(F)(F)F)c1
inactive: [1] 15.6% | [2] 1.1% | [3] -14.1% | [4] -4.85% | [5] -8.25% | [6] 2.9%

c1ccc(-c2cccc(-c3cccc(-c4ccccc4)c3)c2)cc1
inactive: [1] 18.1% | [2] 0.6% | [3] 7.5% | [4] -47.9% | [5] 16.8% | [6] -6.65%

Cc1cc(=O)n(-c2cncc(Br)c2)[nH]1
inactive: [1] 1.5% | [2] 2.05% | [3] 1.5% | [4] -17.5% | [5] 12.4% | [6] 7.75%

O=C1NC(N2CCCCC2)=N/C1=C\c1ccc(Cl)cc1
inactive: [1] -7.5% | [2] -7% | [3] 2.4% | [4] 7.55% | [5] -12.3% | [6] -38.5%

CCCNC(=O)c1nc(SC)sc1NC(=O)c1ccccc1
inactive: [1] 10.3% | [2] 3.5% | [3] -50.1% | [4] 17.6% | [5] 1.95% | [6] 10.9%

CCCCN1C(=O)C(NC(C)=O)C1COC(C)(C)C (stereo unspecified)
inactive: [1] -21.9% | [2] -5.2% | [3] -28.4% | [4] -8.65% | [5] -28.1% | [6] -35.5%

COC(=O)c1nc(N)nc(C(=O)OC)c1C(=O)c1ccco1
inactive: [1] 3.95% | [2] -4.25% | [3] 30.3% | [4] -3.7% | [5] 1.55% | [6] 26.5%

Nc1ccccc1CCO
inactive: [1] 14.5% | [2] -6.75% | [3] 30.9% | [4] 13.2% | [5] -5.8% | [6] 19.5%

CCC(N)(C(=O)O)C(C)C (stereo unspecified)
inactive: [1] -25.7% | [2] -8.65% | [3] -12.1% | [4] -0.45% | [5] 8.4% | [6] -3.75%

CCOC(=O)C(C)NC(=O)C(C)NC(=O)C(C)NC(=O)C(C)NC(=O)C(C)NC(=O)C(C)NC(=O)C(C)NC(=O)OCc1ccccc1 (stereo unspecified) (Cbz-AAAAAAA-OEt; configuration not given here)
inactive: [1] -16.2% | [2] -23.4% | [3] -21.4% | [4] 16.6% | [5] 5.4% | [6] -8.45%

Cc1cccc(NC(=O)NC2CCC(CC3CCCCC3)CC2)c1 (stereo unspecified)
inactive: [1] 16.7% | [2] 5.8% | [3] 7.2% | [4] -9.6% | [5] -1.55% | [6] 7.65%

Nc1nc2ccc([N+](=O)[O-])cc2s1
inactive: [1] 6.15% | [2] -6.45% | [3] 10.8% | [4] -18.4% | [5] -12.8% | [6] -8.1%

OC(COc1c2ccccc2nc2ccccc12)CN1CCN(c2ccccc2)CC1 (stereo unspecified)
inactive: [1] 21.9% | [2] -5.45% | [3] 6.5% | [4] 9% | [5] 0.9% | [6] 19.9%

CSc1nc(C)c(CCOC(C)=O)c(Cl)n1
inactive: [1] -18.1% | [2] -19.4% | [3] -16.2% | [4] -0.25% | [5] 17.1% | [6] 4.25%

Cc1ccccc1Nc1n[nH]c(=O)n1-c1ccccc1C
inactive: [1] 4.05% | [2] 6.65% | [3] 1.75% | [4] -12.5% | [5] 1.15% | [6] 2.9%

O=[N+]([O-])c1ccc(Oc2ccccc2-c2ccccc2)c([N+](=O)[O-])c1
inactive: [1] -2% | [2] -3.7% | [3] 11.6% | [4] -73.7% | [5] 8.2% | [6] 14.4%

C/C=C(/C)C(=O)O[C@H]1C[C@@H]2[C@@H](O)c3occ(C)c3C[C@]2(C)[C@@H](C)C1
active: [1] 91% | [2] 92.4% | [3] 91.6% | [4] 90% | [5] 90.8% | [6] 90.2%

CN(C)CC(Oc1ccccc1)C(=O)c1ccccc1 (stereo unspecified)
inactive: [1] -3.2% | [2] -10.2% | [3] 29.8% | [4] -26.3% | [5] -16.9% | [6] -5.15%

c1ccc(C2=NCCc3cc4c(cc32)OCO4)cc1
inactive: [1] 3.35% | [2] 0.7% | [3] 7.8% | [4] 10.1% | [5] 13.2% | [6] 9.4%

CC(=O)OCc1ccc(Cl)cc1Cl
inactive: [1] 3.65% | [2] -2.9% | [3] 7.25% | [4] 7.4% | [5] -33.4% | [6] -12.2%

N#CCc1n[nH]c(Cc2ccccc2)n1
inactive: [1] 2.35% | [2] 6.6% | [3] 3.9% | [4] 7.6% | [5] 0.8% | [6] 12.4%

O=c1[nH]c(=O)n(COCCO)cc1-c1ccccc1
inactive: [1] -8.75% | [2] -5.65% | [3] 1.9% | [4] 5.75% | [5] -1.25% | [6] -2.9%

O=C(O)COc1cc(-c2ccccc2)nc2ccc(F)cc12
inactive: [1] -3% | [2] 16.6% | [3] 31.5% | [4] 7.25% | [5] 3.1% | [6] 10.2%

C=C1C(=O)OC2/C=C(\C)CC(O)/C=C(/CO)CC(OC(=O)/C(C)=C/C)C12 (stereo unspecified)
inactive: [1] -4.5% | [2] -33.6% | [3] -6.55% | [4] -1.9% | [5] -1.65% | [6] -58.5%

C[N+]1(C)C2Cc3ccccc3C1Cc1ccccc12
inactive: [1] -1.7% | [2] -11.6% | [3] 11.4% | [4] 10.4% | [5] 3.75% | [6] -57%

CCOC(=O)/C(C#N)=C(O)\C(=C\c1ccc(Cl)cc1)NC(=O)c1ccc(NC(C)=O)cc1
inactive: [1] 8.9% | [2] -0.3% | [3] -17.4% | [4] 9.2% | [5] -8.1% | [6] 5.65%

c1ccc2c(c1)nn1c3ccc4nonc4c3[n-][n+]21
inactive: [1] 1.2% | [2] -0.5% | [3] 25.9% | [4] 13.2% | [5] 31.4% | [6] -11.4%

Nc1cc(Cl)cc(S(=O)(=O)O)c1O
inactive: [1] 1.9% | [2] -0.05% | [3] -2.95% | [4] -65.9% | [5] 9.05% | [6] -13.9%

CCCCCCCC[N+](C)(C)CC#CC[N+](C)(C)CCCCCCCC
inactive: [1] 46.2% | [2] -14.3% | [3] 13.9% | [4] -1.65% | [5] 11.1% | [6] 44.1%

OC(C/C(=N\Nc1ccccc1)c1ccc(Br)cc1)(C(F)(F)F)C(F)(F)F
inactive: [1] 67.2% | [5] 44.9%
active: [2] 97% | [3] 88.8% | [4] 85.7% | [6] 96.5%

COc1ccc(C2COc3c(ccc(OC)c3OC)C2=O)cc1OC (stereo unspecified)
inactive: [1] -20.7% | [2] -1% | [3] -1.2% | [4] -6.5% | [5] -0.5% | [6] -18.5%

— PubChem BioAssay (NCI)
